Reference: PubChem BioAssay AID1159580 (chemical genetic matrix, 2015)
Values joined by “and” are separate entries in the source; they are usually repeats but may differ in a detail not shown here. Identical values can stand only once. About 2,000 (36%) of roughly 5,500 compounds were called active. Roughly 18% stayed inconclusive and do not appear here. Rule as the data show it: active = normalized growth mostly below about 0.91 (no sharp cut-off); inconclusive = no clear call, values can overlap the other calls; inactive = mostly above about 0.92. The list shows a part of the results. Where a structure was tested more than once in an assay, its records may differ in their call.

Assay: chemical genetic growth profiling, strain panel (AID 1159580);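 also: tested at 20 µM; growth read once vehicle control cultures reached saturation at 30 °C; 1 = growth at the plate median or of vehicle wells; lower values mean less growth of the strain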
Conditions: S. cerevisiae deletion strains, growth OD

Measured: normalized growth

O=C1CCc2cc(OCCCCc3nnnn3C3CCCCC3)ccc2N1
0.998 (inactive) and 0.252 (active): locus YJR075W, strain HOC1, stronger effect = lower value
inactive: locus YAL013W, strain DEP1, stronger effect = lower value 1 | locus YAL021C, strain ccr4, stronger effect = lower value 0.996 | locus YAL026C, strain drs2, stronger effect = lower value 1.01 | locus YAL030W, strain snc1, stronger effect = lower value 0.985 | locus YAL040C, strain CLN3, stronger effect = lower value 1.01 | locus YBL061C, strain skt5, stronger effect = lower value 0.991 | locus YBR009C, strain hhf1, stronger effect = lower value 0.989 | locus YBR021W, strain FUR4, stronger effect = lower value 1.03 | locus YBR023C, strain chs3, stronger effect = lower value 1 | locus YBR171W, strain sec66, stronger effect = lower value 0.981 | locus YBR229C, strain ROT2, stronger effect = lower value 1 | locus YBR231C, strain swc5, stronger effect = lower value 0.99 | locus YBR279W, strain paf1, stronger effect = lower value 0.989 | locus YCL011C, strain gbp2, stronger effect = lower value 0.995 | locus YCL016C, strain dcc1, stronger effect = lower value 1 | locus YCL029C, strain bik1, stronger effect = lower value 0.988 | locus YCL061C, strain MRC1, stronger effect = lower value 0.988 | locus YCL069W, strain vba3, stronger effect = lower value 0.982 | locus YCR088W, strain abp1, stronger effect = lower value 0.992 | locus YDL005C, strain med2, stronger effect = lower value 0.983 | locus YDL035C, strain GPR1, stronger effect = lower value 1.01 | locus YDL040C, strain nat1, stronger effect = lower value 0.988 | locus YDL074C, strain BRE1, stronger effect = lower value 1.03 | locus YDL101C, strain DUN1, stronger effect = lower value 1 | locus YDL134C, strain PPH21, stronger effect = lower value 1.01 | locus YDL185W, strain tfp1, stronger effect = lower value 0.993 | locus YDL192W, strain arf1, stronger effect = lower value 0.971 | locus YDR001C, strain nth1, stronger effect = lower value 0.998 | locus YDR069C, strain doa4, stronger effect = lower value 0.987 | locus YDR101C, strain arx1, stronger effect = lower value 0.977 | locus YDR137W, strain rgp1, stronger effect = lower value 0.894 | locus YDR150W, strain NUM1, stronger effect = lower value 1.01 | locus YDR159W, strain sac3, stronger effect = lower value 0.978 | locus YDR162C, strain NBP2, stronger effect = lower value 1.02 | locus YDR195W, strain ref2 0.958 | locus YDR297W, strain sur2, stronger effect = lower value 0.995 | locus YDR318W, strain mcm21, stronger effect = lower value 1 | locus YDR334W, strain swr1, stronger effect = lower value 0.999 | locus YDR335W, strain msn5, stronger effect = lower value 0.981 | locus YDR388W, stronger effect = lower value 0.99 | locus YDR392W, strain spt3, stronger effect = lower value 0.984 | locus YDR502C, strain sam2, stronger effect = lower value 1.02 | locus YEL003W, strain gim4, stronger effect = lower value 1 | locus YEL037C, strain rad23, stronger effect = lower value 0.999 | locus YEL061C, strain CIN8 (second series), stronger effect = lower value 0.998 | locus YEL061C, strain CIN8, stronger effect = lower value 1 | locus YER002W, strain NOP16, stronger effect = lower value 1.01 | locus YER015W, strain faa2, stronger effect = lower value 0.997 | locus YER016W, strain bim1, stronger effect = lower value 0.993 | locus YER110C, stronger effect = lower value 0.993 | locus YER111C, strain swi4, stronger effect = lower value 0.979 | locus YER155C, strain BEM2 (second series), stronger effect = lower value 0.965 | locus YER155C, strain BEM2, stronger effect = lower value 1.02 | locus YER167W, strain BCK2, stronger effect = lower value 1 | locus YFR010W, strain ubp6, stronger effect = lower value 0.991 | locus YGL078C, strain dbp3, stronger effect = lower value 1 | locus YGL086W, strain mad1, stronger effect = lower value 1 | locus YGL167C, strain pmr1, stronger effect = lower value 0.986 | locus YGL173C, strain kem1, stronger effect = lower value 0.986 | locus YGL227W, strain vid30, stronger effect = lower value 0.985 | locus YGL240W, strain doc1, stronger effect = lower value 0.959 | locus YGL248W, strain PDE1, stronger effect = lower value 1 | locus YGL253W, strain hxk2, stronger effect = lower value 1 | locus YGR078C, strain PAC10, stronger effect = lower value 1.02 | locus YGR135W, strain pre9, stronger effect = lower value 0.997 | locus YGR229C, strain SMI1, stronger effect = lower value 1.01 | locus YGR252W, strain gcn5, stronger effect = lower value 0.956 | locus YHR013C, strain ard1, stronger effect = lower value 0.99 | locus YHR027C, strain rpn1, stronger effect = lower value 0.998 | locus YHR030C, strain SLT2, stronger effect = lower value 1 and 0.979 | locus YHR079C, strain IRE1 (second series), stronger effect = lower value 0.995 | locus YHR079C, strain IRE1, stronger effect = lower value 0.986 | locus YHR094C, strain hxt1, stronger effect = lower value 0.993 | locus YHR129C, strain ARP1, stronger effect = lower value 1 | locus YHR142W, strain chs7, stronger effect = lower value 1 | locus YHR200W, strain rpn10, stronger effect = lower value 0.995 | locus YIL066C, strain RNR3, stronger effect = lower value 1.01 | locus YIL073C, strain SPO22, stronger effect = lower value 0.989 | locus YIL125W, strain kgd1, stronger effect = lower value 1.01 | locus YIR030C, strain dcg1, stronger effect = lower value 0.998 | locus YJL092W, strain hpr5, stronger effect = lower value 0.996 | locus YJL095W, strain BCK1 (second series), stronger effect = lower value 0.984 | locus YJL095W, strain BCK1, stronger effect = lower value 1.01 and 0.989 | locus YJL115W, strain asf1, stronger effect = lower value 0.999 | locus YJL129C, strain trk1, stronger effect = lower value 0.973 | locus YJL134W, strain LCB3, stronger effect = lower value 1 | locus YJL154C, strain vps35, stronger effect = lower value 0.993 | locus YJL164C, strain tpk1, stronger effect = lower value 1 | locus YJL166W, strain qcr8, stronger effect = lower value 0.979 | locus YJL168C, strain set2, stronger effect = lower value 0.992 | locus YJL187C, strain SWE1 (second series), stronger effect = lower value 1.01 | locus YJR043C, strain POL32, stronger effect = lower value 1.01 | locus YJR066W, strain TOR1, stronger effect = lower value 0.942
active: locus YCL061C, strain MRC1 (second series), stronger effect = lower value 0.0772
